From PubChem BioAssay (EPA / NIEHS)
Results filed as inconclusive are left out. The source made the active and inactive calls. The calls were made as follows, unless noted: active = hit-call score of the fitted dose curve at least 0.9, where 1 is the maximum; inactive = score below 0.9.

How the values were obtained:
[1] = CCTE_Mundy_HCI_Cortical_NOG_NeuriteCount: CCTE's Neurite Outgrowth Assay in rat cortical cells for Neurite Count, Mundy Lab (AID 2284212);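 also: cells fixed about two days after chemical exposure began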
Method: CCTE_Mundy_HCI_Cortical_NOG is a multiplexed, cell-based-readout assay that uses rat primary cortical cells with measurements taken at 50.33 hours after chemical dosing in a microplate: 96-well plate.CCTE_Mundy_HCI_Cortical_NOG_NeuriteCount is one of four components of the CCTE_Mundy_HCI_Cortical_NOG assay. It measures neurite outgrowth related to the number of neurites using High Content Imaging of fluorescently labelled markers.[…] Using a type of morphology reporter, loss -of-signal activity can be used to understand developmental effects.
Exposure starts 2 hours post-plating by adding 10 ul of the working solution to 90 ul of media in the wells for a 1/10 dilution. Forty-eight hours after chemical treatment cells are fixed by direct addition of 100 ul of warm (37C) Dulbecco's phosphate buffered saline (DPBS) fixative solution containing 8% paraformaldehyde, 8% sucrose, and 0.1% of 3 mg/ml Hoechst 33342 into each well. Primary antibodies are prepared by dilution in Immunocytochemical Staining Buffer (ISB), 10X Dulbecco's PBS, 0.1% Saponin, 5% Bovine Serum Albumin, 0.5% NaN3 (Sodium Azide) and betaIII-tubulin (rabbit anti-betaIII-tubulin, 1:800) followed by Alexa Fluor-488 secondary (1:500) to label neuronal cell bodies and neurites. A Cellomics ArrayScan VTi HCS Reader is used for automated image acquisition and analysis of neurite outgrowth.

[2] = CCTE_Mundy_HCI_Cortical_NOG_NeuriteLength: CCTE's Neurite Outgrowth Assay in rat cortical cells for Neurite Length, Mundy Lab (AID 2284213)
Outline: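 First, rat primary cortical cells were plated and, 2 h later, given test chemical as a 1/10 dilution. Finally, βIII-tubulin immunostaining enabled automated imaging of neurite length.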

[3] = CCTE_Mundy_HCI_Cortical_Synap_Neur_Matur_NeuriteLength: CCTE's Synaptogenesis and Neurite Maturation Assay in rat cortical cells for Neurite Length, Mundy Lab (AID 2284214)
Outline: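 DMSO-normalised neurite length, from high-content imaging of anti-MAP2-stained rat cortical cells fixed at DIV 12. Glia were suppressed with AraC (DIV 5) before chemical exposure from DIV 7.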

[4] = CCTE_Mundy_HCI_Cortical_Synap_Neur_Matur_NeuriteSpotCountPerNeuron: CCTE's Synaptogenesis and Neurite Maturation Assay in rat cortical cells for Neurite Spot Count per Neuron Count, Mundy Lab (AID 2284215)
Method: CCTE_Mundy_HCI_Cortical_Synap&Neurite_Matur is a multiplexed, cell-based-readout assay that uses rat primary cortical cells with measurements taken at 288.33 hours after chemical dosing in a microplate: 96-well plate.CCTE_Mundy_HCI_Cortical_Synap_Neur_Matur_NeuriteSpotCountPerNeuron is one of eight components of the CCTE_Mundy_HCI_Cortical_Synap&Neurite_Matur assay. It measures synaptogenesis and neurite maturation related to number of neurite-associated synapses (synaptophysin puncta) per neuron using High Content Imaging of fluorescently labelled markers.[…] Using a type of morphology reporter, loss -of-signal activity can be used to understand developmental effects.
Cells are plated onto 96 well plates and allowed 2 hr for attachment to the substrate. At days in vitro (DIV) 5, Cytosine Arabinoside (AraC) is added to arrest glial cell growth. Chemicals are dosed and a media change is performed at DIV 7 of differentiation and is continued through DIV 12 when the experiment is terminated. Cells are fixed with […] and Hoechst Dye. Cells are stained using Millipore Mouse anti-MAP2MAB3418 (1:800) and Millipore Rabbit anti-Synaptophysinsc-1750 (1:250) primary antibodies and Alexa Fluor-488 goat anti-mouse and AlexaFluor-546 goat anti-rabbit secondary antibodies to label neuronal cell nuclei, synapses and neurites. A Cellomics ArrayScan VTi HCS Reader is used for automated image acquisition and analysis of neurite outgrowth.

[5] = CCTE_Mundy_HCI_Cortical_Synap_Neur_Matur_SynapseCount: CCTE's Synaptogenesis and Neurite Maturation Assay in rat cortical cells for Synapse Count, Mundy Lab (AID 2284218)
Outline: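 Endpoint: synapses/neuron by HCI (synaptophysin puncta on MAP2-labelled neurites, Hoechst nuclei). Rat primary cortical cells, AraC DIV 5, dosed DIV 7, fixed DIV 12; DMSO negative control.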

[6] = CCTE_Mundy_HCI_Cortical_Synap_Neur_Matur_NeuriteCount: CCTE's Synaptogenesis and Neurite Maturation Assay in rat cortical cells for Neurite Count, Mundy Lab (AID 2284222);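 also: exposure from day 7 to day 12 in vitro with readout at day 12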
Outline: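 In this multiplexed morphology readout, rat primary cortical neurons are fixed at DIV 12 following dosing at DIV 7 and stained for MAP2, synaptophysin and nuclei. High-content image analysis yields neurite count.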

[7] = TAMU_PeakParms_SingleDonor1434_Chronotropy: Texas A&M University (TAMU) 1.5-hr Human Induced Pluripotent Stem Cell (iPSC)-derived Cardiomyocytes Calcium (Ca+2) Flux Assay for Cardiotoxicity: Chronotropy (changes in peak frequency) (AID 2284217); settings: actives raise or lower the signal
Method: TAMU_PeakParms is a cell-based, multiplexed-readout assay that uses iPSC-derived cardiomyocytes with measurements taken at 1.5 hours after chemical dosing in a microplate: 384-well plate.TAMU_PeakParms_SingleDonor1434_Chronotopy is a phenotype derived from the peak.freq.avg parameter and uses an EC05 as its POD (5% increase in beat rate, compared to controls). Peak.Freq.Avg measures the average peak frequency, in beats per second, using Fluorescence intensity as a functional reporter from Calcium (Ca+2) flux assay technology. Before modeling, data is preprocessed to remove data points where there is a cessation of beating (where peak.freq.avg equals 0) to ensure the capture of the upwards response that isn't confounded by the drop in beat rate at higher concentrations and to ensure the drop in beat rate is captured before asystole, which is captured elsewhere.Data from the assay component TAMU_PeakParms_SingleDonor1434_Chronotropy was analyzed into 1 assay endpoint. This assay endpoint, TAMU_PeakParms_SingleDonor1434_Chronotropy_Negative, was analyzed with bidirectional fitting relative to DMSO as the negative control and baseline of activity. Using a type of functional reporter, gain or loss-of-signal activity can be used to understand changes in the cardiac function. To generalize the intended target to other relatable targets, this assay endpoint is annotated to the cardiomyocyte function intended target family, where the subfamily is lowered beat rate.
Each test compound from the chemical master plates was transferred into new tissue culture-treated 384-well microplates using acoustic dispensing (Labcyte Echo 550, Beckman Coulter, Indianapolis, IN) in amounts that would result in 5x concentrations (1, 5, 50, 500 uM) in the working plate in a final volume of 50 uL. Chemicals were randomly divided into 16 separate 384-well plates for screening such that the outer-most wells were left empty (308 wells were used on each plate). […]

[8] = CCTE_Mundy_HCI_hN2_NOG_NeuriteCount: CCTE's Neurite Outgrowth Assay in human hN2 cells for Neurite Count, Mundy Lab (AID 2284219; active = hit-call score of the fitted dose curve at least 0.9, where 1 is the maximum)
Outline: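 In this morphology assay, hNP1-derived neurons received test chemical 2 h post-plating and were fixed two days later in warm paraformaldehyde/sucrose containing Hoechst 33342. Neurites, labelled by rabbit anti-βIII-tubulin (1:800) and Alexa Fluor-488 (1:500), were counted automatically.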

[9] = CCTE_Mundy_HCI_hN2_NOG_NeuriteLength: CCTE's Neurite Outgrowth Assay in human hN2 cells for Neurite Length, Mundy Lab (AID 2284220; active = hit-call score of the fitted dose curve at least 0.9, where 1 is the maximum)
Outline: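 Plate hNP1-derived neurons, then add chemical 2 h later as a 1/10 dilution. Stain with anti-βIII-tubulin then Alexa Fluor-488 secondary, and image automatically to measure neurite length.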

[10] = CCTE_Mundy_HCI_hN2_NOG_NeuronCount: CCTE's Neurite Outgrowth Assay in human hN2 cells for Neuron Count, Mundy Lab (AID 2284221; active = hit-call score of the fitted dose curve at least 0.9, where 1 is the maximum)
Outline: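 Read-out is the number of betaIII-tubulin-positive neurons imaged by automated high-content analysis, with DMSO as negative control.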

SMILES | outcome [1] | outcome [2] | outcome [3] | AC50 [4] | AC50 [5] | outcome [6] | outcome [7] | outcome [4] | outcome [5] | outcome [8] | outcome [9] | outcome [10]
O=P(OC(CCl)CCl)(OC(CCl)CCl)OC(CCl)CCl | inactive | inactive | inactive | 2.98 µM (active) | 2.98 µM (active) | inactive |  |  |  |  |  | 
CCCCCCc1ccc(O)cc1O |  |  |  |  |  |  | inactive |  |  |  |  | 
Cn1c(=O)c2c(ncn2C)n(C)c1=O | inactive | inactive | inactive |  |  | inactive |  | inactive | inactive | inactive | inactive | inactive
NC(=O)NO | inactive | inactive | inactive |  |  | inactive | inactive | inactive | inactive | inactive | inactive | 
CC[C@H]1OC(=O)[C@H](C)[C@@H](O[C@H]2C[C@@](C)(OC)[C@@H](O)[C@H](C)O2)[C@H](C)[C@@H](O[C@@H]2O[C@H](C)C[C@H](N(C)C)[C@H]2O)[C@](C)(O)C[C@@H](C)C(=O)[C@H](C)[C@@H](O)[C@]1(C)O | inactive | inactive | inactive |  |  | inactive |  | inactive | inactive |  |  | 
O=C1CCC(N2C(=O)c3ccccc3C2=O)C(=O)N1 (centres undefined) | inactive |  | inactive |  |  | inactive | inactive | inactive | inactive |  | inactive | inactive
